Compound activity from PubChem.
This excerpt belongs to a sample that is enriched for hits.
Pf Dd2 inh – Plasmodium falciparum Dd2 growth inhibition. AID 1347417. actives 4.3% (n = 120,000). Potency, µM (top dose mostly 28.9 µM), inactives show at the top dose activity, negative = inhibition, hits mostly inhibitors. P. falciparum Dd2 growth, SYBR Green, 72 h; active = well fitted inhibition curve with a large enough effect;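 note: plate controls were DMSO vehicle for no effect and reference drug for full effect; nearly all actives have a fitted effect of over 65% in size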
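Readout: SYBR Green fluorescence, 485 nm excitation, 535 nm emission, after ~16 h lysis at 37C. Before that, Dd2-infected red cells (2.5% hematocrit) grew 72 h with compound, 29 uM top final concentration.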
* hit, by the source's call; [ ] = another dose, or the depositor's remark. Potency is the fitted concentration of half-maximal effect.

What do the screens show for `COc1cc(NC(=O)Cn2c(Nc3cc(C)cc(C)c3)nc(C)cc2=O)cc(OC)c1OC`?
Pf Dd2 inh: -17%

How did COc1ccc(CN(C)Cc2ccc(-c3ccccc3)cc2)cc1 do in these assays?
Pf Dd2 inh: inactive

What do the screens show for `Cc1ccc(CN2CCC3(CC2)CC(c2cccnc2)=NO3)cc1`?
Pf Dd2 inh: inactive

How did CCOc1ccccc1NC(=O)N1CCCN(S(C)(=O)=O)C(c2ccccc2)CC(=O)NCC1 (stereo not drawn) do in these assays?
Pf Dd2 inh: -19%

What do the screens show for `CCN(CC)S(=O)(=O)c1ccc(NC(=O)[C@H](CSCc2ccccc2)N2Cc3ccccc3C2=O)cc1`?
Pf Dd2 inh: 5µM*

Results for O=C(Nc1ccc(Cl)cc1Cl)c1ccn2cncc2c1 ?
Pf Dd2 inh: -1%[44.1 µM]

What do the screens show for `CCOC(=O)c1c(Nc2ccc(F)cc2)nnc(-c2ccccc2)c1-c1ccccc1`?
Pf Dd2 inh: -29%

What do the screens show for `CCOC(=O)C1CCN(S(=O)(=O)c2cc3c4c(c2)C(C)C(=O)N4CCC3)CC1` (stereo not drawn)?
Pf Dd2 inh: inactive

What do the screens show for `O=C1Nc2ccccc2CC12CCN(Cc1cccnc1)C2` (stereo not drawn)?
Pf Dd2 inh: -30%[44.1 µM]

How did COc1cccc(Nc2ccc3c(n2)C(C)(C(=O)NCc2ccco2)CN(C)C3)c1 (stereo not drawn) do in these assays?
Pf Dd2 inh: -16%[44.1 µM]

What do the screens show for `COc1ccc(OC)c(NC(=O)Cn2cc(C(=O)c3ccc(Cl)cc3)c(=O)c3cc(OC)ccc32)c1`?
Pf Dd2 inh: 8.9µM*

What do the screens show for `Cc1ccc(C)c(NC(=O)c2cc3c(N4CCSCC4)nc(C)cn3n2)c1`?
Pf Dd2 inh: -15%

Results for CSc1ccc(C(=O)N2CCN(Cc3ccccc3)CC(O)C2)cc1 (stereo not drawn) ?
Pf Dd2 inh: -5%

Results for CCc1noc(-c2cccn3c(CNC(=O)c4ccc(F)cc4)nnc23)n1 ?
Pf Dd2 inh: -20%

How did Cc1ccc(CC(=O)N(Cc2nc(-c3ccc(C)cc3)no2)C(C)C)cc1 do in these assays?
Pf Dd2 inh: -22%

How did Cc1ccc(N2C(=O)c3n[nH]c(C)c3C2c2ccccc2Cl)cc1 (stereo not drawn) do in these assays?
Pf Dd2 inh: 6%

How did COCCCNC(=O)N1CCC2(CC1)CN(C(C)=O)CC2COC (stereo not drawn) do in these assays?
Pf Dd2 inh: inactive

How did Cc1ccc(C)c(CN2C(=O)c3ccccc3S(=O)(=O)c3ccc(C(=O)N4CCN(C)CC4)cc32)c1 do in these assays?
Pf Dd2 inh: 5µM*

What do the screens show for `O=C1CCN(C(=O)C2CCN(S(=O)(=O)Cc3cccc(F)c3)CC2)CCCCCCN1`?
Pf Dd2 inh: -20%

Results for CCOc1ccc(Nc2c3c(nc4nncn24)CCC3)cc1 ?
Pf Dd2 inh: -7%

How did COc1ccc(CNC(=O)C[C@@H]2CCNC[C@@H]2Cc2cc(CN3CCOCC3)on2)cc1 do in these assays?
Pf Dd2 inh: 16%

Results for COc1ccc(CCNC(=O)c2ccc3c(c2)N(Cc2ccccc2F)C(=O)c2ccccc2S3(=O)=O)cc1OC ?
Pf Dd2 inh: inactive

What do the screens show for `Cc1ccc(CNC(=O)CN2C(=O)NC3(CCOCC3)C2=O)cc1`?
Pf Dd2 inh: 27%

What do the screens show for `Cc1cccc(OC[C@H]2C[C@@H](NC(=O)c3cc(C)n(C)n3)[C@H](O)[C@@H]2O)n1`?
Pf Dd2 inh: -10%[44.1 µM]

How did CCN(CC)C(=O)[C@H]1CCC[C@H]1NC(=O)c1ccncc1 do in these assays?
Pf Dd2 inh: 6%

What do the screens show for `Cc1ccc(NC(=O)N2CCCN(C(=O)C3CC3)C(c3ccccc3)CC(=O)NCC2)cc1C` (stereo not drawn)?
Pf Dd2 inh: inactive

How did CCC1=NS(=O)(=O)c2cc(NC(C)=O)ccc2N1CC(C)C do in these assays?
Pf Dd2 inh: -4%

How did O=C(c1ccc2c(c1)N(Cc1ccc(F)cc1Cl)C(=O)c1ccccc1S2)N1CCC2(CC1)OCCO2 do in these assays?
Pf Dd2 inh: inactive

How did Cc1ccc(C)c(CC(=O)NCc2cc3n(n2)CCCN(CC(C)C)C3)c1 do in these assays?
Pf Dd2 inh: -19%

Results for O=C(NC(C(=O)NCc1ccco1)C1CCN(C(=O)C2CC2)CC1)c1ccccc1 (stereo not drawn) ?
Pf Dd2 inh: 10%

What do the screens show for `CC(C)c1ccc(CN2C[C@H]3[C@H](C2)[S+](=O)([O-])C(C)(C)C(=O)N3Cc2ccccc2)cc1`?
Pf Dd2 inh: inactive

How did COc1ccc(NC(=O)CN2C(=O)NC3(CCS(=O)(=O)CC3)C2=O)cc1Cl do in these assays?
Pf Dd2 inh: -22%

What do the screens show for `Cn1c(CN2CCCCC2)nc2cc(NC(=O)c3cccc(Br)c3)ccc21`?
Pf Dd2 inh: -9%

What do the screens show for `O=C([C@@H]1COCC(=O)N1Cc1ccccc1)N1CCN(Cc2ccc3c(c2)OCO3)CC1`?
Pf Dd2 inh: 31%

How did Cn1cccc1CN1CCCC12Cc1ccccc1CNC2=O (stereo not drawn) do in these assays?
Pf Dd2 inh: inactive

Results for COc1cc(NC(=O)CCC2CCN(C(=O)c3ccccc3F)CC2)cc(OC)c1 ?
Pf Dd2 inh: -17%

What do the screens show for `COc1ccccc1N1CCN(C(=O)Cn2ccn3nc(-c4ccc(F)cc4)c(CO)c3c2=O)CC1`?
Pf Dd2 inh: 8.9µM*

How did COC(=O)CNC(=O)NCCc1ncc(C)n1C1CCCC1 do in these assays?
Pf Dd2 inh: 3%

Results for CNC(=O)N1CCC(C2CCN(C(=O)c3ccco3)C2)CC1 (stereo not drawn) ?
Pf Dd2 inh: 3%

What do the screens show for `O=C(NCc1cc2n(n1)CCNC2)c1ccc2c(c1)ncn2CCO`?
Pf Dd2 inh: 1%

How did CC(=O)Nc1ccc(CN2CCC[C@H]2c2nc(-c3ccc(N4CCC(C(N)=O)CC4)nc3)no2)cc1 do in these assays?
Pf Dd2 inh: inactive

What do the screens show for `Cn1ncc(N2CCCC(C(=O)N3CCN(C(=O)c4ccco4)CC3)C2)cc1=O` (stereo not drawn)?
Pf Dd2 inh: 7%

What do the screens show for `COc1ccc(C2Cn3cnc(C(=O)N4CCC(C(=O)Nc5ccccc5F)CC4)c3CO2)cc1` (stereo not drawn)?
Pf Dd2 inh: 11µM*

How did CCOc1ccc(C2=CC(c3cc(Br)ccc3F)n3ncnc3N2)cc1Cl (stereo not drawn) do in these assays?
Pf Dd2 inh: 11µM*

What do the screens show for `O=C(N1CCN(S(=O)(=O)c2ccc3c(c2)CCC3)CC1)N1CC2CC(C1)[C@H]1CCCC(=O)N1C2` (stereo partly drawn)?
Pf Dd2 inh: inactive

How did COc1cccc(-c2cnc([C@@H]3COCCN3Cc3ccccc3)[nH]2)c1 do in these assays?
Pf Dd2 inh: 11µM*

What do the screens show for `COc1cccc(C(=O)N2CCC3(CC2)N=C(c2ccc(Br)cc2)NO3)c1`?
Pf Dd2 inh: 7.9µM*

Results for O=C(NCc1ccc(Cl)cc1)c1ccn2nccc2c1 ?
Pf Dd2 inh: -8%[44.1 µM]

Results for Nc1nc(N2CCC3(CC2)NC(=O)CC3C(=O)O)c2[nH]cnc2n1 (stereo not drawn) ?
Pf Dd2 inh: 11%

How did O=C1CC(c2noc(COc3ccccc3)n2)CN1C1CCCCC1 (stereo not drawn) do in these assays?
Pf Dd2 inh: -10%

How did OCC1(CCCc2ccccc2)CCN(Cc2ccc(-n3cccn3)cc2)CC1 do in these assays?
Pf Dd2 inh: 4.5µM*

What do the screens show for `CNC(=O)c1ccc2c(c1)n(Cc1ccc(OC)cc1)c(=O)c1ccnn12`?
Pf Dd2 inh: -20%

Results for O=C(COc1ccccc1)NCC1(COc2ccccc2)C[C@@H](O)[C@@H](O)C1 (stereo partly drawn) ?
Pf Dd2 inh: -17%[44.1 µM]

Results for c1cc(-c2cc3c(ccn3Cc3ccncc3)c(N3CCOCC3)n2)cc(N2CCOCC2)c1 ?
Pf Dd2 inh: inactive

Results for CN(C)C1CCN(Cc2cc3cc4c(cc3nc2-c2ccc(Cl)cc2)OCO4)C1 (stereo not drawn) ?
Pf Dd2 inh: 11µM*
